Laboratory results published in PubChem BioAssay (NCI).
“And” between values parts separate entries of the source, which are not always exact repeats. Equal entries are not always repeated. The panel holds about 83,000 compounds, 20% with a hit somewhere; the sample as a whole holds those more often.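 Activity criterion: percent growth below 10, measured after cells in 96-well plates were exposed to a single compound concentration for 48 hours.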 A number with no mark means an inactive call. The source made the active and inactive calls.

System: MDA-MB-468 breast
Assay: NCI-60 one-dose screen, 48 h (100 = growth as untreated, 0 = no growth, -100 = all killed)

## ClCCN(CCCl)c1nc(Cl)c(C2CC(c3ccc(Cl)cc3)=NN2c2cc(Cl)cc(Cl)c2)s1 (centres undefined)
10 µM unless noted
  growth: 112%

## O=C(CI)Nc1ccc(Br)cc1
10 µM unless noted
  growth: 79.1%

## O=[N+]([O-])c1cnc[nH]1
10 µM unless noted
  growth: 108%

## COc1ccc2c(c1)c(-c1nc(-c3c[nH]c4ncccc34)cs1)cn2CCCCN1CCOCC1
10 µM unless noted
  growth: 39.3%

## O=C([O][Hg][c]1ccccc1)c1ccccc1
10 µM unless noted
  growth: -67.2% (active)

## CC[C@H](C)[C@H]1O[C@]2(C=C[C@@H]1C)C[C@@H]1C[C@@H](C/C=C(\C)[C@@H](O[C@H]3C[C@H](OC)[C@@H](O[C@H]4C[C@H](OC)[C@@H](NC)[C@H](C)O4)[C@H](C)O3)[C@@H](C)/C=C/C=C3\CO[C@@H]4[C@H](O)C(C)=C[C@@H](C(=O)O1)[C@]34O)O2
10 µM unless noted
  growth: -68.8% (active)

## Cc1cccc(N(C)c2cccc3c2C(=O)[Se]C3)c1C
10 µM unless noted
  growth: 16.9%

## COC(=O)[C@@H](C)C[C@H](Cc1ccccc1)NC(=O)c1csc([C@@H](C[C@H](C(C)C)N(C)C(=O)C2(NC(=O)[C@H]3CCCCN3C)CCC2)OC(C)=O)n1
10 µM unless noted
  growth: 7.04% (active)

## Cc1ccc(P(=O)(O)O)cc1
10 µM unless noted
  growth: 88.3%

## O=C(O)c1cccc(CCl)c1
10 µM unless noted
  growth: 105%

## O=S(=O)(F)c1ncnc2nc[nH]c12
10 µM unless noted
  growth: 96.1%

## COS(=O)(=O)c1ccccc1
10 µM unless noted
  growth: 114%

## COc1ccc(/C=C\c2cc(OC)c(OC)c(OC)c2)cc1OCC(=O)Nc1nc2ccc(OC(F)(F)F)cc2s1
10 µM unless noted
  growth: -22.1% (active)

## CCOC(=O)/C(C#N)=C/c1ccc(N(CCCl)CCCl)cc1
10 µM unless noted
  growth: 64.2%

## O=C(O)C(Cl)(Cl)C(F)(F)F
10 µM unless noted
  growth: 106%

## CCOP(=O)(NC[C@H]1O[C@](O)(CO)[C@@H](O)[C@@H]1O)OCC
10 µM unless noted
  growth: 107%

## CC(C)(NC(=O)c1nn(CCCCCF)c2ccccc12)c1ccccc1
10 µM unless noted
  growth: 93.9%

## CCN1CC2(CN(CC)C1=S)C(=O)NC(=O)NC2=O
10 µM unless noted
  growth: 116%

## NC1CN2CCC1CC2 (centres undefined)
10 µM unless noted
  growth: 108%

## Cc1c2cc(Cl)c3ccccc3c2c[n+]2ccccc12
10 µM unless noted
  growth: -71.5% (active)

## COC(=O)[C@@H](C)C[C@H](Cc1ccccc1)NC(=O)c1csc(CC[C@H](C(C)C)N(C)C(=O)[C@@H](NC(=O)[C@H]2CCCCN2C)C(C)C)n1
10 µM unless noted
  growth: 8.45% (active)

## C[C@]12C[C@H](O)[C@H]3[C@@H](CCC4=CC(=O)CC[C@@]43C)[C@@H]1CC[C@@H]2O
10 µM unless noted
  growth: 99.7%

## O=C1NC(=O)C(O)(C2(O)C(=O)NC(=O)NC2=O)C(=O)N1
10 µM unless noted
  growth: 99.8%

## CC1(C)N=C(N)N=C(N)N1c1ccc(OCCCCOc2ccc(S(=O)(=O)F)cc2)c(Cl)c1
10 µM unless noted
  growth: -16.2% (active)

## CC(=O)O[C@H]1C[C@H](O[C@H]2[C@@H](O)C[C@H](O[C@H]3[C@@H](O)C[C@H](O[C@H]4CC[C@@]5(C)C(CCC6C5C[C@@H](O)[C@]5(C)[C@@H](C7=CC(=O)OC7)CC[C@]65O)C4)O[C@@H]3C)O[C@@H]2C)O[C@H](C)[C@H]1O[C@@H]1O[C@H](CO)[C@@H](O)[C@H](O)[C@H]1O (some centres undefined)
10 µM unless noted
  growth: -56.2% (active)

## O=C1C=C2C(=CCOC2O)O1 (centres undefined)
10 µM unless noted
  growth: -55.5% (active)

## CC1=C[C@H]2O[C@@H]3C[C@@H](O)[C@](C)([C@@]2(C)CC1)[C@@]31CO1
10 µM unless noted
  growth: 28.7%

## CC1[C@H](C)OC(=O)CC(O)CC(O)CC(O)CCC(O)C(O)C[C@]2(O)CC(O)C(C(=O)O)C(CC(OC3O[C@H](C)[C@@H](O)[C@H](N)[C@@H]3O)/C=C/C=C/C=C/C=C/CC/C=C/C=C/[C@H](C)[C@H]1O)O2 (some centres undefined)
10 µM unless noted
  growth: 108%

## CCCCN(CCCC)P(=O)(Oc1ccccc1)Oc1ccccc1
10 µM unless noted
  growth: 39.2%

## CCOCC1(CCc2ccccc2)C(=O)NC(=S)NC1=O
10 µM unless noted
  growth: 119%

## COC(=O)[C@@H](C)C[C@H](Cc1ccccc1)NC(=O)c1csc([C@@H](C[C@H](C(C)C)N(C)C(=O)[C@@H](NC(=O)C23CC(NC(C)=O)(C2)C3)C2CC2)OC(C)=O)n1
10 µM unless noted
  growth: 3.05% (active)

## Nc1ccc2c(c1)Cc1cc(Br)ccc1-2
10 µM unless noted
  growth: 85.2%

## Cc1cc(C(C)(C)C)ccc1O
10 µM unless noted
  growth: 99.3%

## Cc1cc(C)nc(C)c1.[Cl][Hg][Cl]
10 µM unless noted
  growth: 113%

## CC[C@H](C)[C@H](NC(=O)c1ccccn1)C(=O)N(C)[C@H](C[C@@H](OC(C)=O)c1nc(C(=O)N[C@@H](Cc2ccccc2)C[C@H](C)C(=O)OC)cs1)C(C)C
10 µM unless noted
  growth: -7.06% (active)

## Nc1c(Cl)c(Cl)nc(C(=O)O)c1Cl
10 µM unless noted
  growth: 107%

## O=C(C(=O)N1CCCC1)c1cn(CCCCCn2cc(C(=O)C(=O)N3CCCC3)c3ccccc32)c2ccccc12
10 µM unless noted
  growth: 91%

## Nc1ccc2c(c1)oc1ccccc12
10 µM unless noted
  growth: 92.6%

## O=[P+](O)c1ccccc1
10 µM unless noted
  growth: 114%

## O=C/C=C/c1ccco1
10 µM unless noted
  growth: 106%

## C[C@]12CC[C@H](O)C[C@@H]1CC[C@@H]1[C@@H]2CC[C@]2(C)OC(=O)CC[C@@H]12
10 µM unless noted
  growth: 106%

## CC(C)(C)C(=O)OCOP(=O)(OCOC(=O)C(C)(C)C)C1CCCN(O)C1=O (centres undefined)
10 µM unless noted
  growth: -8.03% (active)

## O=Cc1cn(Cc2ccccc2)c2ccccc12
10 µM unless noted
  growth: 2.33% (active)

## CN(C)C(=O)Oc1ccccc1
10 µM unless noted
  growth: 113%

## O=C1C(N2CC2)=C(N2CC2)C(=O)C(N2CC2)=C1N1CC1
10 µM unless noted
  growth: 0.964% (active)

## CCOC(=S)S[C@H]1C[C@@H]2[C@H](CC[C@]3(C)C(=O)CC[C@@H]23)[C@@]2(C)CCC(=O)C=C12
10 µM unless noted
  growth: 101%

## Clc1cc(N2CC2)nc(N2CC2)n1
10 µM unless noted
  growth: 9.71% (active)

## c1ccc2c(c1)sc1ccccc12
10 µM unless noted
  growth: 97.2%

## COc1ccc(C2=CC(c3ccc(OC)c(OC)c3)c3c(c4ccccc4oc3=O)O2)cc1OC (centres undefined)
10 µM unless noted
  growth: -8.37% (active)

## COc1cc(OC)c(S(=O)(=O)N(CCCl)CCCl)cc1C(=O)/C=C/c1ccc(Cl)cc1
10 µM unless noted
  growth: 47.6%

## Cc1nc2ccccc2c(=O)n1-c1ccccc1F
10 µM unless noted
  growth: 105%

## CCNc1nc(Cl)nc(NCC)n1
10 µM unless noted
  growth: 106%

## COC(=O)[C@@H](C)C[C@H](Cc1ccc2ccccc2c1)NC(=O)c1csc([C@@H](C[C@H](C(C)C)N(C)C(=O)[C@@H](NC(=O)[C@H]2CCCCN2C)C(C)C)OC(C)=O)n1
10 µM unless noted
  growth: 67%

## Cc1ccc(N2CCN(CCC#N)CC2)cc1
10 µM unless noted
  growth: 105%

## C[n+]1c(/C=C/c2ccc(N(CCCl)CCCl)cc2)sc2ccccc21
10 µM unless noted
  growth: -0.963% (active)

## C[C@]12CC[C@@H]3c4ccc(Oc5nc(N6CC6)nc(N6CC6)n5)cc4CC[C@H]3[C@@H]1CCC2=O
10 µM unless noted
  growth: 30.4%

## CN1CCc2cc3c(cc2C1O)OCO3 (centres undefined)
10 µM unless noted
  growth: 99.4% and 108%

## CC(=O)C(c1c(O)c2ccccc2oc1=O)c1cc(=O)oc2c1ccc1ccccc12 (centres undefined)
10 µM unless noted
  growth: 96.6%

## CC1([N+](=O)[O-])COP(=O)(Nc2ccc(F)cc2)OC1 (centres undefined)
10 µM unless noted
  growth: 110%

## COc1cc(/C=C(/C)[N+](=O)[O-])ccc1O
10 µM unless noted
  growth: -85.4% (active) and -90.3% (active)

## CC(=O)Oc1ccccc1C(=O)NCCC[Se]C#N
10 µM unless noted
  growth: 19%

## COc1ccc(N)cc1N
10 µM unless noted
  growth: 101%

## CC[n+]1c(-c2ccccc2)c2cc(N)ccc2c2ccc(N)cc21
10 µM unless noted
  growth: -62.8% (active)

## N#CCCNc1ccccc1
10 µM unless noted
  growth: 108%

## COC(=O)[C@@]1(O)C[C@H]2O[C@]1(C)n1c3ccccc3c3c4c(c5c6ccccc6n2c5c31)C(=O)NC4
10 µM unless noted
  growth: -72.4% (active)

## CC(=O)OCC1OC([S-])C(OC(C)=O)C(OC(C)=O)C1OC(C)=O.[Au+].c1ccc(CN2[CH-]N(Cc3ccccc3)C(c3ccccc3)=C2c2ccccc2)cc1
4.75 µM
  growth: -23.8% (active)
10 µM
  growth: -41.9% (active)

## S=C(SSC(=S)N1CCCCC1)N1CCCCC1
10 µM
  growth: 98.1%
100 µM
  growth: -62.8% (active)
